Assay results: PubChem BioAssay AID1159580 (chemical genetic matrix, 2015)
The whole screen tested about 5,500 compounds, of which about 2,000 (36%) were called active. Inconclusive results (about 18%) are left out. Rule as the data show it: active = normalized growth mostly below about 0.91 (no sharp cut-off); inconclusive = no clear call, values can overlap the other calls; inactive = mostly above about 0.92. Some of the results follow.

Assay: chemical genetic growth profiling, strain panel (AID 1159580);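 also: tested at 20 µM; growth read once vehicle control cultures reached saturation at 30 °C; 1 = growth at the plate median or of vehicle wells; lower values mean less growth of the strain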
Details: growth OD

Measured: normalized growth

O=C1C=C(O)c2ccccc2C1=O
active: S. cerevisiae deletion strains, locus YJR066W, strain TOR1, hits give low values 0.825 | S. cerevisiae deletion strains, locus YKR026C, strain gcn3, hits give low values 0.919 | S. cerevisiae deletion strains, locus YLR262C, strain YPT6 (second series), hits give low values 0.738 | S. cerevisiae deletion strains, locus YMR058W, strain fet3, hits give low values 0.872 | S. cerevisiae deletion strains, locus YMR231W, strain pep5, hits give low values 0.919 | S. cerevisiae deletion strains, locus YOR106W, strain vam3, hits give low values 0.863 | S. cerevisiae deletion strains, locus YOR231W, strain MKK1, hits give low values 0.797 | S. cerevisiae deletion strains, locus YPL051W, strain arl3, hits give low values 0.873 | S. cerevisiae deletion strains, locus YPL240C, strain hsp82, hits give low values 0.918 | S. cerevisiae deletion strains, locus YPL256C, strain CLN2, hits give low values 0.818
inactive: S. cerevisiae deletion strains, locus YJR043C, strain POL32, hits give low values 1.01 | S. cerevisiae deletion strains, locus YKL009W, strain mrt4, hits give low values 1.04 | S. cerevisiae deletion strains, locus YKL068W, hits give low values 0.942 | S. cerevisiae deletion strains, locus YKL085W, strain MDH1 (second series), hits give low values 0.947 | S. cerevisiae deletion strains, locus YKL085W, strain MDH1, hits give low values 0.947 | S. cerevisiae deletion strains, locus YKL160W, strain elf1, hits give low values 0.912 | S. cerevisiae deletion strains, locus YKR001C, strain vps1, hits give low values 0.9 | S. cerevisiae deletion strains, locus YKR091W, strain srl3, hits give low values 0.961 | S. cerevisiae deletion strains, locus YLL001W, strain dnm1, hits give low values 0.937 | S. cerevisiae deletion strains, locus YLL026W, hits give low values 0.952 | S. cerevisiae deletion strains, locus YLL041C, strain sdh2, hits give low values 0.939 | S. cerevisiae deletion strains, locus YLR027C, strain aat2, hits give low values 0.935 | S. cerevisiae deletion strains, locus YLR039C, strain RIC1, hits give low values 0.71 | S. cerevisiae deletion strains, locus YLR058C, strain SHM2, hits give low values 0.949 | S. cerevisiae deletion strains, locus YLR102C, strain apc9, hits give low values 0.982 | S. cerevisiae deletion strains, locus YLR113W, strain HOG1, hits give low values 0.867 | S. cerevisiae deletion strains, locus YLR221C, strain rsa3, hits give low values 0.925 | S. cerevisiae deletion strains, locus YLR258W, strain gsy2, hits give low values 0.944 | S. cerevisiae deletion strains, locus YLR262C, strain YPT6, hits give low values 0.82 | S. cerevisiae deletion strains, locus YLR268W, strain sec22, hits give low values 0.923 | S. cerevisiae deletion strains, locus YLR320W, strain mms22, hits give low values 0.949 | S. cerevisiae deletion strains, locus YLR330W, strain CHS5, hits give low values 0.959 | S. cerevisiae deletion strains, locus YLR342W, strain FKS1 (second series), hits give low values 1.04 | S. cerevisiae deletion strains, locus YLR342W, strain FKS1, hits give low values 0.948 | S. cerevisiae deletion strains, locus YLR357W, strain rsc2, hits give low values 0.932 | S. cerevisiae deletion strains, locus YLR370C, strain arc18, hits give low values 0.941 | S. cerevisiae deletion strains, locus YLR371W, strain rom2, hits give low values 0.966 | S. cerevisiae deletion strains, locus YLR384C, strain iki3, hits give low values 0.971 | S. cerevisiae deletion strains, locus YLR418C, strain cdc73, hits give low values 0.894 | S. cerevisiae deletion strains, locus YML016C, strain PPZ1, hits give low values 0.956 | S. cerevisiae deletion strains, locus YML032C, strain rad52, hits give low values 0.907 | S. cerevisiae deletion strains, locus YML120C, strain ndi1, hits give low values 0.93 | S. cerevisiae deletion strains, locus YML124C, strain tub3, hits give low values 0.964 | S. cerevisiae deletion strains, locus YMR078C, strain ctf18, hits give low values 0.989 | S. cerevisiae deletion strains, locus YMR125W, strain sto1, hits give low values 0.954 | S. cerevisiae deletion strains, locus YMR129W, hits give low values 0.937 | S. cerevisiae deletion strains, locus YMR205C, strain PFK2, hits give low values 0.994 | S. cerevisiae deletion strains, locus YMR223W, strain ubp8, hits give low values 0.944 | S. cerevisiae deletion strains, locus YMR307W, strain GAS1, hits give low values 0.863 | S. cerevisiae deletion strains, locus YNL067W, strain RPL9B, hits give low values 0.966 | S. cerevisiae deletion strains, locus YNL071W, strain lat1, hits give low values 0.945 | S. cerevisiae deletion strains, locus YNL128W, strain TEP1, hits give low values 0.974 | S. cerevisiae deletion strains, locus YNL183C, strain NPR1, hits give low values 0.884 | S. cerevisiae deletion strains, locus YNL209W, strain ssb2, hits give low values 0.941 | S. cerevisiae deletion strains, locus YNL233W, strain BNI4, hits give low values 0.978 | S. cerevisiae deletion strains, locus YNL248C, strain rpa49, hits give low values 0.951 | S. cerevisiae deletion strains, locus YNL250W, strain rad50, hits give low values 0.953 | S. cerevisiae deletion strains, locus YNL271C, strain bni1, hits give low values 0.941 | S. cerevisiae deletion strains, locus YNL298W, strain CLA4, hits give low values 0.968 | S. cerevisiae deletion strains, locus YNL307C, strain MCK1, hits give low values 0.968 | S. cerevisiae deletion strains, locus YNL322C, strain KRE1 (second series), hits give low values 0.944 | S. cerevisiae deletion strains, locus YNL322C, strain KRE1, hits give low values 0.971 | S. cerevisiae deletion strains, locus YNR049C, strain mso1, hits give low values 0.958 | S. cerevisiae deletion strains, locus YNR052C, strain pop2, hits give low values 0.941 | S. cerevisiae deletion strains, locus YOL006C, strain TOP1, hits give low values 0.865 | S. cerevisiae deletion strains, locus YOL012C, strain htz1 0.668 | S. cerevisiae deletion strains, locus YOL147C, strain pex11, hits give low values 0.955 | S. cerevisiae deletion strains, locus YOR001W, strain rrp6, hits give low values 0.931 | S. cerevisiae deletion strains, locus YOR061W, strain CKA2, hits give low values 0.979 | S. cerevisiae deletion strains, locus YOR069W, strain VPS5, hits give low values 0.971 | S. cerevisiae deletion strains, locus YOR070C, strain gyp1, hits give low values 0.956 | S. cerevisiae deletion strains, locus YOR080W, strain dia2, hits give low values 0.951 | S. cerevisiae deletion strains, locus YOR083W, strain WHI5, hits give low values 0.904 | S. cerevisiae deletion strains, locus YOR136W, strain idh2, hits give low values 0.952 | S. cerevisiae deletion strains, locus YOR144C, strain elg1, hits give low values 0.966 | S. cerevisiae deletion strains, locus YOR184W, strain ser1, hits give low values 0.918 | S. cerevisiae deletion strains, locus YOR265W, strain rbl2, hits give low values 0.944 | S. cerevisiae deletion strains, locus YOR270C, strain vph1, hits give low values 0.846 | S. cerevisiae deletion strains, locus YOR290C, strain snf2, hits give low values 0.902 | S. cerevisiae deletion strains, locus YOR316C, strain cot1, hits give low values 0.98 | S. cerevisiae deletion strains, locus YPL078C, strain atp4, hits give low values 0.897 | S. cerevisiae deletion strains, locus YPL106C, strain sse1, hits give low values 0.866 | S. cerevisiae deletion strains, locus YPL241C, strain CIN2, hits give low values 0.967 | S. cerevisiae deletion strains, locus YPR119W, strain clb2, hits give low values 0.966 | S. cerevisiae deletion strains, locus YPR141C, strain kar3, hits give low values 0.948 | S. cerevisiae deletion strains, locus YPR163C, strain tif3, hits give low values 0.995 | S. cerevisiae deletion strains, locus YPR167C, strain met16, hits give low values 0.956 | S. cerevisiae deletion strains, strain wtn01, hits give low values 0.967 | S. cerevisiae strains, strain wild type, hits give low values 0.978
